Data taken from the supplement of paper PMC6555819.

Assays:
Experiment in all cases: PBM binding z-score (relative to random genomic background probes); higher = stronger binding; sequences stand for … in GC…GCGATTGACAGCGTAGAATGAAGG
[1] = tested on: PPARg:RXRa DBDmut IVT, anti-RXR (DBD mutation: RXRa K156A/R161A, NR concentration 270 nM, RXRa partner concentration 90 nM)
Procedure, shortened: (§1)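 Binding z-scores take random background probes as their reference. They come from custom Agilent 4×180K protein-binding microarrays incubated 1 h with ligand-free nuclear receptor dimers, with antibodies against each partner (one per run) detecting binding. Scanned fluorescence was regression-normalized.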

[2] = tested on: PPARg:RXRa IVT, anti-PPARg (NR concentration 270 nM, RXRa partner concentration 90 nM)
Procedure, shortened: as §1

[3] = tested on: PPARg DBDmut IVT, anti-PPARg (DBD mutation: PPARg1 K132A/R137A, NR concentration 270 nM)
Procedure, shortened: as §1

[4] = tested on: PPARg homodimer (NR concentration 180 nM)
Procedure, shortened: as §1

[5] = tested on: PXR:RXRa (NR concentration 270 nM, RXRa partner concentration 90 nM)
Procedure, shortened: as §1

[6] = tested on: PXR homodimer (NR concentration 270 nM)
Procedure, shortened: as §1

[7] = tested on: RARa:RXR (NR concentration 270 nM, RXRa partner concentration 90 nM)
Procedure, shortened: as §1

[8] = tested on: RARa homodimer (NR concentration 270 nM)
Procedure, shortened: as §1

[9] = tested on: RARb:RXRa (NR concentration 270 nM, RXRa partner concentration 90 nM)
Procedure, shortened: as §1

[10] = tested on: RARb homodimer (NR concentration 270 nM)
Procedure, shortened: as §1

[11] = tested on: RARg:RXRa (NR concentration 270 nM, RXRa partner concentration 90 nM)
Procedure, shortened: as §1

[12] = tested on: RARg homodimer (NR concentration 270 nM)
Procedure, shortened: as §1

[13] = tested on: RXRa DBDmut IVT, anti-RXR (DBD mutation: RXRa K156A/R161A, NR concentration 90 nM)
Procedure, shortened: as §1

[14] = tested on: RXRa homodimer (NR concentration 180 nM)
Procedure, shortened: as §1

[15] = tested on: THRa:RXRa (NR concentration 90 nM, RXRa partner concentration 90 nM)
Procedure, shortened: as §1

[16] = tested on: THRa homodimer (NR concentration 90 nM)
Procedure, shortened: as §1

[17] = tested on: VDR homodimer (NR concentration 270 nM)
Procedure, shortened: as §1

Sequence | PBM binding z-score [1] | PBM binding z-score [2] | PBM binding z-score [3] | PBM binding z-score [4] | PBM binding z-score [5] | PBM binding z-score [6] | PBM binding z-score [7] | PBM binding z-score [8] | PBM binding z-score [9] | PBM binding z-score [10] | PBM binding z-score [11] | PBM binding z-score [12] | PBM binding z-score [13] | PBM binding z-score [14] | PBM binding z-score [15] | PBM binding z-score [16] | PBM binding z-score [17]
ATATGTAGGTTAGGGTCGTTCAGAAAGTAGGGAA | 6.06 | 6.47 | 2.98 | 2.38 | 2.11 | 1.67 | 2.37 | 1.51 | 1.92 | 2.05 | 1.69 | 1.16 | 1.52 | 2.44 | 2.85 | 1.95 | 2.55
CGAACTAGGTCACCAGGACAGTGACGAGGTTGGA | 8.26 | 8.82 | 1.73 | 1.63 | 1.66 | -0.0254 | 2.69 | 0.339 | 4.38 | 3.61 | 4.59 | 5.52 | 1.22 | 3.43 | 3.55 | 1.99 | 0.698
ATATGTAGGGTAGGGTCATTCAGAAAGTAGGGAA | 6.28 | 5.96 | 4.11 | 2.93 | 4.39 | 2.67 | 4.44 | 2.33 | 3.21 | 3.53 | 3.55 | 2.77 | 2.93 | 4.34 | 4.11 | 3.7 | 4.73
CGAACTAGGTCACCGGGACAGTGAAGAGGTTGGA | 7.85 | 9.13 | 0.892 | 2.28 | 1.79 | -0.271 | 3.2 | 0.436 | 4.33 | 3.62 | 4.73 | 5.23 | 1.41 | 3.62 | 3.75 | 1.79 | 0.333
CGAACTATGTCAAAGGACAGTGAAAGGCGACGTA | 3.02 | 3.26 | 0.207 | 0.527 | -0.558 | -0.587 | -0.379 | -0.181 | 1.45 | 1.14 | 1.08 | 1.39 | -0.18 | 0.00503 | 0.122 | -0.538 | -0.0132
CGAGCTAGGTCACCAGGACAGTGAAGAGGTTGGA | 3.94 | 4.43 | -1.08 | 1.48 | 1.35 | -0.379 | 2.36 | 0.327 | 4.16 | 3.31 | 4.21 | 5.39 | 1.24 | 2.97 | 3.18 | 1.65 | 0.493
ATATGTAGGATAGGGTCATTCAGAAAGTAGGGAA | 2.75 | 3.63 | 1.68 | 2.36 | 3.47 | 1.46 | 4.19 | 1.52 | 2.69 | 2.75 | 3.19 | 2.22 | 1.78 | 4.32 | 3.59 | 2.24 | 3.42
ATATGTAGGTTAGGGTTATTCAGAAAGTAGGGAA | 6.88 | 6.54 | 2.32 | 2.77 | 2.33 | 1.31 | 2.55 | 1.94 | 1.57 | 1.72 | 1.45 | 1.05 | 1.06 | 2.13 | 2.45 | 1.52 | 1.23
ATATGTAGGTTAGGATCATTCAGAAAGTAGGGAA | 6.17 | 6.13 | 1.84 | 1.69 | 0.594 | 0.622 | 0.758 | 1.36 | 0.759 | 0.531 | 0.593 | 0.675 | 0.541 | 1.01 | 0.577 | 0.347 | 0.616
CGAACTAGGTGACCAGGACAGTGAAGAGGTTGGA | 7.15 | 7 | -0.325 | -0.217 | -0.13 | -0.15 | 0.228 | -0.394 | 0.744 | 1.03 | 0.633 | 0.705 | -0.229 | 0.65 | 1.36 | 0.885 | -0.155
CGAACCAGGTCAAAGGACAGTGAAAGGCGACGTA | 4.57 | 5.82 | 0.805 | 1.1 | 2.07 | 0.537 | 2.82 | 0.116 | 3.86 | 2.94 | 4.32 | 4.33 | 2.36 | 3.81 | 3.21 | 1.24 | 1.15
CGAACTAGGCCACCAGGACAGTGAAGAGGTTGGA | 6.89 | 6.5 | -0.0856 | -0.263 | -0.874 | -0.217 | -0.512 | -0.684 | 0.821 | 0.689 | 0.238 | 0.672 | -0.131 | -0.0253 | 0.954 | 0.3 | -0.183
CGAACTAGGTCACCAGGACAGAGAAGAGGTTGGA | 8.29 | 8.26 | 0.828 | 2.46 | 1.55 | 0.0837 | 2.56 | 0.391 | 4.22 | 3.46 | 4.58 | 5.47 | 1.79 | 3.97 | 3.37 | 1.89 | 0.617
CGAATTAGGTCAAAGGACAGTGAAAGGCGACGTA | 8.15 | 7.88 | 2.44 | 2.21 | 1.46 | 0.358 | 2.87 | 0.296 | 4.18 | 3.18 | 4.17 | 4.47 | 1.73 | 3.37 | 3.09 | 1.4 | 0.401
ATATGAAGGTTAGGGTCATTCAGAAAGTAGGGAA | 1.38 | 2.78 | 1.79 | 3.99 | 4.59 | 2.32 | 5.28 | 2.29 | 3.66 | 3.58 | 4.37 | 3.36 | 2.29 | 5.38 | 4 | 3.15 | 4.12
CGAACTAGGTCCCCAGGACAGTGAAGAGGTTGGA | 3.03 | 2.5 | -1.06 | -0.774 | -0.741 | -0.316 | -0.649 | -0.996 | 0.0236 | -0.127 | -0.281 | -0.0988 | -0.51 | -0.31 | 0.965 | 0.258 | -0.533
ATATATAGGTTAGGGTCATTCAGAAAGTAGGGAA | 6.92 | 6.72 | 2.87 | 4.26 | 4.79 | 2.81 | 5.43 | 2.83 | 3.58 | 3.6 | 4.24 | 3.75 | 2.67 | 5.33 | 4.11 | 3.76 | 3.95
